Data reported in PubChem BioAssay (NCATS).
Inconclusive results are not listed. Calls of active or inactive are those of the source. Unless noted, calls follow the shape of the dose curve; as a rule, active = well fitted curve in the direction sought with a large enough effect; inconclusive = small, poorly fitted or top-dose-only effect, or another doubt; inactive = no such curve, though single readings can be large; an effect the other way counts as inactive or inconclusive.

Legend:
[1] = target: Aldehyde dehydrogenase, mitochondrial (Homo sapiens) (UniProt P05091); assay: qHTS for Inhibitors of the Aldehyde Dehydrogenase Family (ALDH2) Validation screens (AID 2061302; active = well fitted inhibition curve with a large enough effect; title and protocol of this record describe different tests;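 also: plate controls were DMSO vehicle for no effect and maximal DPI positive control response for full effect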)
[2] = target: Retinaldehyde dehydrogenase 3 (Homo sapiens) (UniProt P47895); assay: qHTS for Inhibitors of the Aldehyde Dehydrogenase Family (ALDH1A3) Validation screen (AID 2061312); also: % is scaled to controls: 0 for no effect and ±100 for the full control effect; nearly all actives have a fitted effect of over 45% in size
[3] = BET inhibitor-based combinations targeting novel dependencies in MECOM-rearranged (r) AML: SET-2 cell line (AID 2202231); conditions: SET-2 AML cells viability, CellTiter-Glo luminescence, 48 h; viability: stronger effect = lower value, concentration not given here; also: nearly all actives have a fitted effect of over 35% in size; also: potency is read from the fitted curve at half-maximal effect;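 as to viability: plate controls were DMSO treated cells for no effect and wells without cells for full effect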
Procedure, shortened: (§1)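 Viability of cells (500 per well) is scored by luminescent CellTiter-Glo at 48 hr post-dosing. Eleven-point titrations are normalized to DMSO and empty controls and reduced to AUC values.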

[4] = BET inhibitor-based combinations targeting novel dependencies in MECOM-rearranged (r) AML: OCI-AML3 cell line (AID 2202232); conditions: Potency: OCI-AML3 viability; also: nearly all actives have a fitted effect of over 35% in size; also: potency is read from the fitted curve at half-maximal effect
Procedure, shortened: as §1

[5] = BET inhibitor-based combinations targeting novel dependencies in MECOM-rearranged (r) AML: MV-4-11 cell line (AID 2202233); also: nearly all actives have a fitted effect of over 45% in size; also: potency is read from the fitted curve at half-maximal effect
Procedure, shortened: (§2)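 Using pin-tool transfer, drugs were added in 11 doses to cells (500/well), incubated 48 hr, and assessed with CellTiter-Glo. Z-AUC is a mean-centring transformation applied separately to each screened line.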

[6] = BET inhibitor-based combinations targeting novel dependencies in MECOM-rearranged (r) AML: HNT-34 cell line (AID 2202234); also: nearly all actives have a fitted effect of over 35% in size; also: potency is read from the fitted curve at half-maximal effect
Procedure, shortened: as §2

[7] = BET inhibitor-based combinations targeting novel dependencies in MECOM-rearranged (r) AML: UCSD-AML1 cell line (AID 2202235); also: nearly all actives have a fitted effect of over 40% in size; also: potency is read from the fitted curve at half-maximal effect
Procedure, shortened: as §2

[8] = BET inhibitor-based combinations targeting novel dependencies in MECOM-rearranged (r) AML: AML-191 cell line (AID 2202236; also: nearly all actives have a fitted effect of over 35% in size; also: potency is read from the fitted curve at half-maximal effect)
Procedure, shortened: as §1

[9] = BET inhibitor-based combinations targeting novel dependencies in MECOM-rearranged (r) AML: AML-194 cell line (AID 2202237; also: nearly all actives have a fitted effect of over 40% in size; also: potency is read from the fitted curve at half-maximal effect)
Procedure, shortened: as §1

[10] = target: Aldehyde dehydrogenase, mitochondrial (Homo sapiens) (UniProt P05091); assay: qHTS for Inhibitors of the Aldehyde Dehydrogenase Family (ALDH2) Confirmatory screens (AID 2061303; active = well fitted inhibition curve with a large enough effect; title and protocol of this record describe different tests; also: % is scaled to controls: 0 for no effect and ±100 for the full control effect; nearly all actives have a fitted effect of over 45% in size)

CCCC(CCC)C(=O)O
inactive: Potency [1] | Potency [2] | viability [3] 112% | Potency [4] | Potency [5] | Potency [6] | Potency [7] | Potency [8] | Potency [9]

O=C1c2ccccc2-c2n[nH]c3cccc1c23
active: Potency [4] 4680 nM | Potency [5] 3320 nM | Potency [6] 13200 nM
inactive: Potency [1] | Potency [2]

CN1CCN(C2=Nc3cc(Cl)ccc3Nc3ccccc32)CC1
active: Potency [6] 20900 nM
inactive: Potency [1] | Potency [2] | Potency [4] | Potency [5] | Potency [9]

CC(=O)[C@H]1CC[C@H]2[C@@H]3CCC4=CC(=O)CC[C@]4(C)[C@H]3CC[C@]12C
inactive: Potency [1] | Potency [2]

O=C1c2c(O)ccc(O)c2C(=O)c2c(NCCNCCO)ccc(NCCNCCO)c21
active: Potency [3] 742 nM | Potency [4] 209 nM | Potency [5] 74.2 nM | Potency [6] 132 nM | Potency [7] 148 nM | Potency [8] 372 nM | Potency [9] 372 nM
inactive: Potency [1]

Cn1c(=O)c2[nH]cnc2n(C)c1=O
inactive: Potency [1] | Potency [2] | viability [3] 117% | Potency [4] | Potency [5] | Potency [6] | Potency [7] | Potency [8] | Potency [9]

CC(=O)OCC(CCn1cnc2cnc(N)nc21)COC(C)=O
inactive: Potency [1] | Potency [2] | viability [3] 121% | Potency [4] | Potency [5] | Potency [6] | Potency [7] | Potency [9]

C[C@]12CCC(=O)C=C1CC[C@@H]1[C@@H]2[C@@H](O)C[C@@]2(C)[C@H]1CC[C@]2(O)C(=O)CO
active: Potency [8] 417 nM
inactive: Potency [1] | Potency [2] | Potency [4] | Potency [5] | Potency [6] | Potency [7] | Potency [9]

Nc1ccn([C@@H]2O[C@H](CO)[C@@H](O)[C@@H]2O)c(=O)n1
inactive: Potency [1] | Potency [2]

COc1cc2c(c(OC)c1OC)-c1ccc(OC)c(=O)cc1[C@@H](NC(C)=O)CC2
inactive: Potency [1]
active: Potency [3] 66.1 nM | Potency [4] 29.5 nM | Potency [5] 37.2 nM | Potency [7] 41.7 nM | Potency [8] 33.2 nM

CCC1(c2ccccc2)C(=O)NCNC1=O
inactive: Potency [1] | Potency [2] | viability [3] 109% | Potency [4] | Potency [5] | Potency [6] | Potency [7] | Potency [8] | Potency [9]

CCc1cccc(CC)c1NC(=O)CN(C)S(=O)(=O)c1ccc2c(c1)n(C)c(=O)c(=O)n2C
inactive: Potency [10]

O=c1[nH]cnc2[nH]ncc12
active: Potency [6] 1.3 nM
inactive: Potency [1] | Potency [2] | viability [3] 124% | Potency [5] | Potency [7] | Potency [8] | Potency [9]

CCN(CC)S(=O)(=O)c1ccc2c(c1)N(CC(=O)Nc1ccc(OC)cc1)C(=O)CS2
inactive: Potency [10]

CC(=O)OCC(=O)[C@@]1(O)CC[C@H]2[C@@H]3CCC4=CC(=O)CC[C@]4(C)[C@H]3C(=O)C[C@@]21C
inactive: Potency [1] | Potency [2] | viability [3] 122% | Potency [4] | Potency [5] | Potency [6] | Potency [8] | Potency [9]

FC(F)(F)c1ccnc(-c2cc(NCc3ccccn3)nc3[nH]ccc23)c1
inactive: Potency [10]

Cc1ccc(CN2CCN(C(=O)C3CCCN(C(=O)c4ccccc4)CCC(=O)NCC3)CC2)cc1 (stereo unspecified)
inactive: Potency [10]

O=c1c(-c2ccc(O)cc2)coc2cc(O)ccc12
inactive: Potency [1] | Potency [2] | viability [3] 112% | Potency [7] | Potency [8] | Potency [9]
active: Potency [5] 23500 nM | Potency [6] 16600 nM

N[C@@H]1CONC1=O
inactive: Potency [1] | Potency [2] | viability [3] 117% | Potency [4] | Potency [5] | Potency [6] | Potency [7] | Potency [8] | Potency [9]

OCCN(CCO)c1nc(N2CCCCC2)c2nc(N(CCO)CCO)nc(N3CCCCC3)c2n1
inactive: Potency [1] | Potency [2] | Potency [7] | Potency [9]

CN(C)CCOC(c1ccccc1)c1ccccc1
inactive: Potency [1] | viability [3] 105% | Potency [4] | Potency [5] | Potency [6] | Potency [7] | Potency [8] | Potency [9]

N[C@@H](Cc1c[nH]c2ccc(O)cc12)C(=O)O
inactive: Potency [1] | Potency [2] | viability [3] 98.1% | Potency [4] | Potency [5] | Potency [7] | Potency [8] | Potency [9]

CCC1(C)CC(=O)NC1=O (stereo unspecified)
inactive: Potency [1] | Potency [2] | Potency [4] | Potency [5] | Potency [7] | Potency [9]

NCCCC(N)(C(=O)O)C(F)F (stereo unspecified)
inactive: Potency [1] | viability [3] 102% | Potency [4] | Potency [6] | Potency [7] | Potency [8] | Potency [9]

Cn1cnc2c1c(=O)[nH]c(=O)n2C
inactive: Potency [1] | Potency [2] | viability [3] 114% | Potency [4] | Potency [5] | Potency [6] | Potency [7] | Potency [8] | Potency [9]
